Source: PubChem BioAssay (National Center for Advancing Translational Sciences (NCATS))
HCV inh: qHTS Assay for Inhibitors of Hepatitis C Virus (HCV). Potency, µM (titrated, usually from 41.8 µM), inactives show top-dose activity change, negative = inhibition, actives largely listed as inhibitors. Huh7.5.1 HCVcc-Cre infection, luciferase reporter, 44 h. hit rate 3.4% among 340,000; active means well fitted inhibition curve with a large enough effect; inconclusive means small, poorly fitted or top-dose-only effect, or another doubt; inactive means no such curve, though single readings can be large or run the other way; further: potency means the concentration at half of the fitted maximal effect
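Compounds are dispensed onto cells plated 4 h earlier at 1,000 per well, with HCVcc-Cre virus (about 0.5 moi) added next. Following 44 h of culture, luminescent signal is measured for 15 sec after 15 min with substrate at room temperature.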
Vaccinia Venus: qHTS for Stage-Specific Inhibitors of Vaccinia Orthopoxvirus: Venus Reporter Primary qHTS; AID 720580, 2013; Vaccinia virus Venus reporter expression, fluorescence; Potency, µM (series often up to 36.5 µM), for inactives: top-dose activity change, negative = inhibition, most hits filed as inhibitors; hit rate 0.46% among 330,000; calls by dose curve; tested in A549 cells; further: potency means the concentration at half of the fitted maximal effect; nearly all actives have a fitted effect of over 30% in size
FMDV inh: High Throughput Screening for Foot and Mouth Disease Virus Antivirals; hit rate 1.2% among 410,000; Potency, µM (top dose mostly 57.9 µM), without a hit: at the highest dose activity change, negative = inhibition, usual class: inhibitors; AID 1159524, 2015; FMDV antiviral cell-based qHTS; calls by dose curve; tested in HEK293T cells; further: read-out not given here; potency means the concentration at half of the fitted maximal effect; nearly all actives have a fitted effect of over 45% in size
VACV mCherry inh: qHTS for Stage-Specific Inhibitors of Vaccinia Orthopoxvirus: mCherry Reporter Primary qHTS | hit rate 0.63% among 310,000 | Vaccinia virus mCherry reporter infection, fluorescence | AID 720579, 2013 | Potency, µM (titrated, usually from 36.5 µM), for inactives: at the top dose activity change, negative = inhibition, most hits filed as inhibitors; calls by dose curve; tested in A549 cells; further: potency means the concentration at half of the fitted maximal effect; nearly all actives have a fitted effect of over 35% in size
HCMV antiviral: qHTS Assay for inhibitors of the human cytomegalovirus (HCMV) | HFF cells, HCMV-luciferase reporter, 72 h; hits give low values | activity change, negative = inhibition, % at 57.5 µM | hit rate 4.5% among 410,000; in the data active means activity change below about -60%; inconclusive means no clear call, values can overlap the other calls; inactive means above about -39%
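HFF cells seeded 16 h at 37C, treated with compounds, infected with luciferase-reporter HCMV at MOI 1 PFU/cell; luciferase read at 72 h post infection, normalized to buffer-only and Salinomycin controls.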
Starred values were filed as active, the others as inactive; i = inactive; ? = inconclusive; / = not tested or not shown; ! = not active in a repeat; [ ] = another dose, or the depositor's remark. A selection: hits, their analogues and other compounds. The true share with any hit is near 7.3%. On the % scale 0 is the no-effect control and ±100 the full control effect.

SMILES	HCV inh	Vaccinia Venus	FMDV inh	VACV mCherry inh	HCMV antiviral
CCCn1c(CN2CCCCC2C)nc2c1c(=O)n(C)c(=O)n2C (stereo unspecified)	14.3%	-5.6%	-10.6%	i	55.7
CCN(CC)S(=O)(=O)c1ccc(NC(=O)C(C)N(c2ccc(OC)cc2)S(C)(=O)=O)cc1 (stereo unspecified)	10µM*	/	-15.1%	/	-11.6
CC(C)S(=O)(=O)c1oc(-c2cccs2)nc1S(=O)(=O)c1ccc(F)cc1	/	-12.7%[7.34 µM]	22.4µM*	-17.9%[7.34 µM]	-101.6*
O=C(c1ccnc(-n2cnnn2)c1)N1CCOc2ccc(C(O)CCc3ccccc3)cc2C1 (stereo unspecified)	/	-1.1%	14.9%	-8.3%	/
CCc1ccc(NC(=O)CSc2nc3n[nH]c(C)c3c(=N)n2-c2ccc(C)cc2)cc1	/	?	-5.8%	?	-90.6*
Cc1ccc(NC(=O)CSc2nncn2C)c(C)c1	/	5.9%	-15.5%	12.7%	-104.9*
COc1ccc(Nc2ncnc3sc(-c4ccccc4)cc23)cc1OC	?	-20.5%	0.0%	i	-61.6*
CCCCn1c(CCCNC(=O)c2cccc(C)c2)nc2ccccc21	/	-15.2%	-4.3%	-19.8%	-33.6
Cn1cnnc1SCC(=O)Nc1ccccc1Sc1ccccc1	3.1%	-6.9%	10.2%	/	-62.7*
CCOc1ccc(OCCSc2ccc(S(=O)(=O)N3CCN(C)CC3)cn2)cc1	11.2µM*	/	-20.9%	/	0.0
COc1ncc2nc(-c3cn(C)c4ccccc34)c(=O)n(CCc3ccccc3)c2n1	/	/	-7.4%	/	/
O=C(NCCN1CCN(c2ccccc2)CC1)Nc1cccc(Br)c1	14.1µM*	-17.9%	-18.2%	-21.9%	5.4
CC(C)c1cnc2c(c1SCc1cccc(F)c1)c(=O)n(C)c(=O)n2C	/	-7.7%	-24.3%	-7.5%	?
O=C(Cc1ccccn1)N1CC(=O)N2[C@H](CO)[C@@H](c3ccc(Br)cc3)[C@H]2C1	/	/	/	/	-101.1*
Cc1ccc(O)c(C(=O)c2cc(C(=O)NCCC(C)C)c(=O)n(CCC(C)C)c2)c1	10µM*	-10.7%	-8.8%	i	7.0
CCc1c(C)nc(N)nc1N1N=C1SCC#N	-0.5%	/	2.8%	/	20.7
Cc1ccc(CNc2ncnc3onc(-c4ccc(F)cc4)c23)cc1	/	-9.1%	-23.5%	-8.4%	-15.3
c1ccc(-c2cc3c(N4CCCC4)ncnc3s2)cc1	10µM*	-20.4%	?	-11.4%	73.9
O=C(c1cscn1)N1CCOc2ccc(CN3CCC(Oc4cccnc4)CC3)cc2C1	/	-4.6%	-14.9%	-7.4%	/
CCOC(=O)[C@]12Cc3cc(OC)ccc3[C@H]1N(C)C(=O)c1cc(OC)ccc12	/	-24.6%	11.2µM*	?	-106.0*
CCC(Sc1nc2n[nH]c(C)c2c(=N)n1-c1ccc(Br)cc1)C(=O)N(CC)CC (stereo unspecified)	/	-24.7%	?	-15.4%	0.0
O=C(Nc1ccccc1)c1ccc2nc(-c3ccco3)c(-c3ccco3)nc2c1	8.91µM*	-15.2%	-22.8%	4.3%	1.5
Nc1ncnc2c1ncn2C1CCCO1 (stereo unspecified)	-3.8%	-3.3%	-21.6%	-25.9%[87.9 µM]	-73.5*
COc1ccccc1C(=O)NC(=O)Nc1ccc(-c2cc(C(F)(F)F)nn2-c2ccccc2)cc1	/	-20.7%	?	-19.1%	-36.2
CCOC(=O)Cn1c(=O)n(C2CCCCC2)c2nc(-c3c(F)cccc3Cl)nc(C(N)=O)c21	/	-8.1%	?	-16.9%	-81.8*
SMILES	HCV inh	Vaccinia Venus	FMDV inh	VACV mCherry inh	HCMV antiviral
O=C(NCCN1CCN(Cc2ccc([N+](=O)[O-])cc2)CC1)C(=O)Nc1ccccc1	19.0%	-11.9%	/	i	38.2
CC(C)(C)NC(=O)N1CCC(C(=O)O)CC1	/	-3.0%	-15.6%	-4.5%	10.2
CCOc1ccccc1NC(=O)c1ccc2c(c1)CCN2S(C)(=O)=O	/	3.5%	12.7%	-2.6%	0.0
O=C(Cc1ccccc1)N1CC(=O)N2[C@@H](CO)[C@@H](c3ccc(Br)cc3)[C@@H]2C1	/	/	/	/	0.7
C=CCn1c(=NC(=O)C2COc3ccccc3O2)sc2cc(S(N)(=O)=O)ccc21 (stereo unspecified)	-0.1%	-26.3%	31.6µM*	-19.4%	24.1
CCc1ccc(S(=O)(=O)NCc2ccc3c(c2)CCN3C(=O)c2ccc(C)cc2)cc1	/	-29.0%	?	-23.8%	52.4
On1onc2c3cc(-c4ccccc4)nc3ccc21	2.24µM*	?	23.7%	3.16µM*	-108.0*
C=CCn1c2ccccc2c2nnc(SCCCn3c(=O)[nH]c4ccccc43)nc21	10µM*	10µM*	?	/	50.9
COc1cccc(NC(=O)Cn2c(=O)n(Cc3ccc(C(=O)NCc4ccc5c(c4)OCO5)cc3)c(=O)c3ccccc32)c1	/	-3.3%	-17.2%	5.9%	-3.3
O=C(Cc1ccc(F)cc1)N1CCN=C1SCc1ccc([N+](=O)[O-])cc1	?	-18.3%	-19.5%	-24.5%	-68.2*
O=C(O)c1cnc(-c2ccccc2)nc1Oc1ccccc1	3.55µM*	-9.3%	-4.0%	i	-27.6
Cc1ccc(S(=O)(=O)N(CCCO)CC(O)CON=C2c3ccccc3-c3ccccc32)cc1 (stereo unspecified)	10µM*	-8.5%	35.5µM*	-22.4%	31.0
COc1cccc(/C=C2\CCc3ccccc3C2=O)c1	-3.0%	-14.1%	-65.8%	i	-0.1
O=C(O)c1cnc(-c2ccccc2)nc1Oc1ccc(Cl)cc1	20.7%	-2.8%	-23.7%	7.0%	-25.2
CS(=O)(=O)c1nc(-c2ccccc2)cc(-c2ccccc2)c1C#N	28.2µM*	-20.7%	?	-6.5%	/
CCOC(=O)c1c(S(=O)(=O)NCC(=O)N2CCN(c3cccc(Cl)c3)CC2)c(C)n(C)c1C	/	-23.9%	-17.6%	-19.6%	-21.1
Cc1c(C)n(CCc2ccccc2)c2ncnc(NCCCO)c12	-14.7%	/	26.9%	/	98.7
CCOC(=O)c1cccn1C1C(=O)N(Cc2ccc(OC)cc2)c2ccc(F)cc21 (stereo unspecified)	/	/	/	/	-9.8
CCc1ccc(CCC(=O)Nc2sc3c(c2C#N)CCCC3)o1	4.47µM*	/	-6.6%	/	-75.0*
Cc1cccc(NC(=O)c2cccc(N3C(=O)C4C5C=CC(C6CC56)C4C3=O)c2)c1 (stereo unspecified)	11.2µM*	-25.1%	15.8µM*	-7.8%	1.9
CC(C)S(=O)(=O)c1oc(-c2ccc(F)cc2)nc1S(=O)(=O)c1ccccc1	/	-11.7%[7.34 µM]	15.8µM*	-18.6%[7.34 µM]	-97.2*
COc1ccc(C[C@H]2CN3C(=NC[C@@H]3Cc3ccccc3)N2CCNC(=O)c2ccc(C)c(Br)c2)cc1	?	12.6µM*	?	?	/
Nc1c(C(=O)NCc2ccco2)c2nc3ccccc3nc2n1CCN1CCCCC1	?	-19.7%	/	-12.5%	-68.0*
N/C(=N\N=Cc1ccc2c(c1)OCO2)NN=Cc1ccc2c(c1)OCO2	-25.5%	-17.9%	0.7%	-12.3%	-73.5*
